Where “and” joins values, the source holds several entries; their conditions need not be identical. Identical values can stand only once. Inconclusive results are not listed. A number with no mark means an inactive call. Calls of active or inactive are those of the source. The call rests on the fitted dose curve; in most records, active means well fitted cell-killing curve with a large enough effect in the repeat runs; inconclusive means weak or mixed curves, or effect the other way; inactive means flat fitted curve, though single readings scatter.
Assay: cAMP Responsive Elements (CRE) small molecule agonists, cell-based qHTS assay: qHTS cell viability counter screen (AID 2060914); further: nearly all actives have a fitted effect of over 50% in size
Settings: CRE-bla HEK293T viability, CellTiter-Glo luminescence, 5 h; series mostly up to 92.4 µM; activity change, negative = cytotoxicity: at the top concentration
Method in brief: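 In the same wells as the reporter read, viability of CRE-bla HEK 293T cells was quantified by CellTiter-Glo luminescence after a 3 h compound exposure.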
For `C[C@]12CCC(=O)C[C@@H]1CC[C@@H]1[C@@H]2CC[C@]2(C)[C@@H](O)CC[C@@H]12`, the “activity change, negative = cytotoxicity” value was -14.3%. For `CCOC(=O)NC(=S)Nc1ccccc1NC(=S)NC(=O)OCC`, the “activity change, negative = cytotoxicity” value was 20%. In the case of `CO/N=C(/C1=NOCCO1)c1ccccc1Oc1ncnc(Oc2ccccc2Cl)c1F`, the “activity change, negative = cytotoxicity” value is reported as -16.5%. For `CCC(C)(NC(=O)c1cc(Cl)c(C)c(Cl)c1)C(=O)CCl` (stereo not given), the “activity change, negative = cytotoxicity” value was -29.7%. For `C[C@]12Cc3nonc3C[C@@H]1CC[C@@H]1[C@@H]2CC[C@@]2(C)[C@H]1CC[C@]2(C)O`, the Potency was 29.8 µM (active). In the case of `C[C@@H]1CC[C@@]2(OC1)O[C@H]1[C@@H](O)[C@H]3[C@@H]4CC[C@H]5C[C@@H](O[C@@H]6O[C@H](CO)[C@H](O[C@@H]7O[C@H](CO)[C@@H](O)[C@H](O[C@@H]8OC[C@@H](O)[C@H](O)[C@H]8O)[C@H]7O[C@@H]7O[C@H](CO)[C@@H](O)[C@H](O[C@@H]8O[C@H](CO)[C@@H](O)[C@H](O)[C@H]8O)[C@H]7O)[C@H](O)[C@H]6O)[C@H](O)C[C@]5(C)[C@H]4CC[C@]3(C)[C@H]1[C@@H]2C`, the Potency is reported as 29 µM (active). In the case of `CCC(C)(C)C(=O)OC1=C(c2ccc(Cl)cc2Cl)C(=O)OC12CCCCC2`, the “activity change, negative = cytotoxicity” value is reported as 15.8%. In the case of `O=C(O)c1ccccc1O`, the Potency is reported as “inactive”. In the case of `CCc1cc(OC)c(C[C@H](C)N)cc1OC`, the “activity change, negative = cytotoxicity” value is reported as -5.45%. With `Cc1cc(C2CC2)nc(Nc2ccccc2)n1` the “activity change, negative = cytotoxicity” value was -29.4%. In the case of `CCCSP(=S)(OCC)Oc1ccc(Cl)cc1Cl` (stereo not given), the “activity change, negative = cytotoxicity” value is reported as -11.7%. For `C=C(C)[C@H]1Cc2c(ccc3c2O[C@@H]2COc4cc(OC)c(OC)cc4[C@@H]2C3=O)O1`, the Potency was “inactive”. With `[Cl-].[Cl-].[Cl-].[Fe+3]` the Potency was “inactive”. For `COC(=O)NS(=O)(=O)c1ccc(N)cc1`, the Potency was “inactive”. For `c1ccc2sc(SNC3CCCCC3)nc2c1`, the Potency was “inactive”. With `O=[N+]([O-])c1ccc(F)c([N+](=O)[O-])c1` the “activity change, negative = cytotoxicity” value was -11.5%. In the case of `CCC(C)(c1ccc(O)cc1)c1ccc(O)cc1`, the “activity change, negative = cytotoxicity” value is reported as 7.34%. For `CC(=O)[O][Pb]([c]1ccccc1)([c]1ccccc1)[c]1ccccc1`, the Potency was 24.3 µM (active). For `N#CC(C#N)=NNc1cccc(Cl)c1`, the “activity change, negative = cytotoxicity” value was -12.9%. In the case of `c1cc[n+]2c(c1)-c1cccc[n+]1CC2`, the “activity change, negative = cytotoxicity” value is reported as 0.716% [at 42.5 µM]. In the case of `COC1=CC(=O)O[C@@H](/C=C/c2ccccc2)C1`, the “activity change, negative = cytotoxicity” value is reported as 0.347%. With `COc1ccc(OC)c(CC(C)N)c1` (stereo not given) the “activity change, negative = cytotoxicity” value was -2.95%. In the case of `CCc1cc2c(s1)-n1c(C)nnc1CN=C2c1ccccc1Cl`, the “activity change, negative = cytotoxicity” value is reported as 20.6% [at 42.5 µM]. With `CCCCCCCCCCCCN(C)C` the “activity change, negative = cytotoxicity” value was 4.85%. With `N#Cc1ccc(N(CC(N)=O)CC(F)(F)F)cc1C(F)(F)F` the “activity change, negative = cytotoxicity” value was 1.83%. For `C[C@]12CCC(=O)C(O)=C1CC[C@@H]1[C@@H]2CC[C@]2(C)C(=O)CC[C@@H]12`, the Potency was “inactive”. For `CCOP(=O)(N=C1SCCS1)OCC`, the “activity change, negative = cytotoxicity” value was 8.21%. For `Nc1nc(N)c(N)c(N)n1`, the “activity change, negative = cytotoxicity” value was -0.697%. With `BrC(Br)C(Br)(Br)Br` the “activity change, negative = cytotoxicity” value was 8.62%. In the case of `O=[N+]([O-])c1ccccc1O`, the Potency is reported as “inactive”. With `O=Cc1ccccc1` the “activity change, negative = cytotoxicity” value was 0.606%. In the case of `CC(C)(N)Cc1ccc(Cl)cc1`, the “activity change, negative = cytotoxicity” value is reported as -9.24% [at 42.5 µM]. For `CN1C[C@H](CNC(=O)OCc2ccccc2)C[C@@H]2c3cccc4c3c(cn4C)C[C@H]21`, the “activity change, negative = cytotoxicity” value was 8.33% [at 42.5 µM]. In the case of `CC(C)(c1ccccc1)c1ccc(O)c(C(C)(C)c2ccccc2)c1`, the Potency is reported as 60.6 µM (active) and 61.1 µM (active). In the case of `O=C(Cl)CCl`, the “activity change, negative = cytotoxicity” value is reported as 0.586%. For `CC(=O)[O-].CC(=O)[O-].CC(=O)[O-].[Cr+3]`, the “activity change, negative = cytotoxicity” value was 10.7%. With `[O]=[Cd]` the “activity change, negative = cytotoxicity” value was -13.7%. In the case of `CC(C)COP(=O)(OCC(C)C)OCC(C)C`, the “activity change, negative = cytotoxicity” value is reported as -3.66%. In the case of `OCCCl`, the “activity change, negative = cytotoxicity” value is reported as 3.07%. In the case of `Cc1cc(C)c(C(=O)P(=O)(c2ccccc2)c2ccccc2)c(C)c1`, the “activity change, negative = cytotoxicity” value is reported as -13.1%.

Source: PubChem BioAssay (Tox21)
On the % scale 0 is the no-effect control and ±100 the full control effect; potency means the concentration at half of the fitted maximal effect.
